MITF primary: MITF inhibitors, primary screen, biochemical, AlphaScreen, human. 650,000 tested, 0.91% active. Microphthalmia-associated transcription factor (Homo sapiens), O75030. AlphaScreen MITF homodimerization, bead proximity signal. AID 1259374, 2018. inhibition, % at 2.6 µM; in the data active means inhibition above about 50%;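 further: 0% = vehicle wells with protein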
Target sequence (O75030 whole entry, looked up): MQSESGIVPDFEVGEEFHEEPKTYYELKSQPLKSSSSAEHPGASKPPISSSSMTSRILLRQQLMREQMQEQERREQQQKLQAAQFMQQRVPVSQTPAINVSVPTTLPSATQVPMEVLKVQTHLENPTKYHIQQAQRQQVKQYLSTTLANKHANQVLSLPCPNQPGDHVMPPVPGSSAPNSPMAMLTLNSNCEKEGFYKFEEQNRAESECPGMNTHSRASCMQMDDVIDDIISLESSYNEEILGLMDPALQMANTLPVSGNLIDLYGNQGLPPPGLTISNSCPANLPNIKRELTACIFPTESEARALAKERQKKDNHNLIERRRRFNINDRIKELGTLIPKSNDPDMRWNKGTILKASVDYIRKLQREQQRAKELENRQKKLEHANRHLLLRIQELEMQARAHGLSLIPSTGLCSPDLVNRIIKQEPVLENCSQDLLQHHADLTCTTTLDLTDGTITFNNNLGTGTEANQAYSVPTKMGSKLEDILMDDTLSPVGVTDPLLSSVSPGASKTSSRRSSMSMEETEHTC
GPR151 activ: activators of human GPR151, primary screen, cell-based, PathHunter beta-arrestin, luminescence. activation, % at 11.2 µM. G-protein coupled receptor 151 (Homo sapiens), Q8TDV0. 650,000 tested, 1% active. PathHunter beta-arrestin GPR151 cells. AID 1508602, 2020; in the data active means activation above about 4.9%;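 further: 0% = median of compound wells and 100% = cells with positive control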
FBW7 activator: FBW7 E3 ligase activators, primary screen, biochemical, AlphaScreen, human; F-box/WD repeat-containing protein 7 (Homo sapiens), Q969H0; AlphaScreen FBW7–phospho-cyclin E peptide binding, activator screen; normalized activity (activation), % at 26.1 µM; 650,000 tested, 0.13% active; in the data active means normalized activity above about 1.9%;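 further: purified mutant Fbw7 with reduced substrate affinity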
TEAD-YAP inh: TEAD-YAP interaction inhibition, primary screen, TEAD-YAP interaction inhibitor project, luminescence, HEK-TIYL cells; TEAD-Gal4/YAP UAS-luciferase luminescence; inhibition, % at 9.12 µM; 640,000 tested, 1.4% active; in the data active means inhibition above about 32%;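 further: 0% = median of test compound wells and 100% = reference inhibitor wells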
MITF inh conf: MITF inhibitors, retest of hits, confirmation, biochemical, AlphaScreen, triplicate. shares compounds with MITF primary. AlphaScreen MITF homodimerization, biotin/His-MITF beads. inhibition, % at 2.6 µM. 4,700 tested, 16% active. AID 1259372, 2018;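 active means inhibition above a cutoff derived from the DMSO control wells, cut at about 28% in these data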;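 further: 0% = MITF dimer wells with DMSO only; inhibitors lower the bead chemiluminescence by keeping MITF from dimerizing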
AlphaScreen intf2: AlphaScreen optical interference compounds, counter-screen for MITF inhibitor project, biochemical, triplicate; 4,700 tested, 7.6% active; shares compounds with MITF primary; inhibition, % at 2.6 µM; AID 1259376, 2018; LysRS AlphaScreen counterscreen, signal interference;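 active means inhibition above a cutoff derived from the DMSO control wells, cut at about 30% in these data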
* marks the source's active call; other numbers are inactive results. Shown are actives, neighbours in structure and some others; about 3.5% of the full set was active somewhere.

Screening O=C(CSc1nnc(NC(=O)COc2ccccc2)s1)Nc1ccc(F)cc1 returned MITF primary -12, GPR151 activ -1, FBW7 activator 0 and TEAD-YAP inh 13.
`O=C(COC(=O)c1cc(=O)c2ccccc2o1)NCc1ccc(Cl)cc1` gave MITF primary 52*, GPR151 activ -1, FBW7 activator 0, TEAD-YAP inh 11, MITF inh conf -9 and AlphaScreen intf2 -5.
COC(=O)C1=CN(Cc2ccc(F)cc2)C=C(C(=O)OC)C1c1cccc(F)c1 was read as MITF primary 8, GPR151 activ 0, FBW7 activator 0 and TEAD-YAP inh -3.
Cc1cc(Cl)cc(Cl)c1OCCCCNCCN1CCOCC1 was read as MITF primary 62*, GPR151 activ 0, FBW7 activator 0, TEAD-YAP inh 3, MITF inh conf 6 and AlphaScreen intf2 1.
For C=CCOC(=O)/C(C#N)=C/c1ccc(OCC(=O)O)cc1 the results were MITF primary -8, GPR151 activ -2, FBW7 activator 0 and TEAD-YAP inh -3.
For Cc1nc2nc[nH]n2c(=O)c1NS(=O)(=O)c1ccc2c(c1)n(C)c(=O)n2C the results were MITF primary 64*, GPR151 activ -1, FBW7 activator 0, TEAD-YAP inh 4, MITF inh conf -3 and AlphaScreen intf2 -6.
Screening CN(C)c1cccc2c(S(=O)(=O)Nc3nccnc3-c3ccc(CO)cc3)cccc12 returned MITF primary 46, GPR151 activ 0, FBW7 activator 0 and TEAD-YAP inh 10.
`COc1ccc(CN2CCN(Cc3cc(OC)c(OC)cc3[N+](=O)[O-])CC2)cc1OC` gave MITF primary 68*, GPR151 activ 0, FBW7 activator 0, TEAD-YAP inh 10, MITF inh conf 8 and AlphaScreen intf2 12.
For COc1ccc(-c2noc(CN(C)CCc3ccccc3)n2)c(OC)c1OC the results were MITF primary 2, GPR151 activ 0, FBW7 activator 0 and TEAD-YAP inh -17.
For CCOC(=O)C(=CNc1ccccc1[N+](=O)[O-])C(=O)OCC the results were MITF primary 4, GPR151 activ 0, FBW7 activator 0 and TEAD-YAP inh 5.
For N#Cc1ccc(OCC(O)CN2CCN(CCOc3ccccc3)CC2)cc1 (centres undefined) the results were MITF primary 81*, GPR151 activ -1, FBW7 activator 0, TEAD-YAP inh -3, MITF inh conf 2 and AlphaScreen intf2 9.
For C/C(=N/NC(=O)CNC(=O)c1ccccc1O)c1ccc(F)cc1 the results were MITF primary 12, GPR151 activ -1, FBW7 activator 0 and TEAD-YAP inh -1.
c1cncc(-c2cc(NCCCn3ccnc3)nc(-c3cccnc3)n2)c1 was read as MITF primary 65*, GPR151 activ 2, FBW7 activator -1, TEAD-YAP inh 8, MITF inh conf 29* and AlphaScreen intf2 39*.
For COC(=O)C1=C(NC(=O)c2cc(Cl)ccc2[N+](=O)[O-])CCS1 the results were MITF primary 14, GPR151 activ -2, FBW7 activator 0 and TEAD-YAP inh -8.
Screening C=C(C)CSc1nnc2n(-c3ccccc3C)c(=O)c3c4c(sc3n12)CCCC4 returned MITF primary 70*, GPR151 activ 0, FBW7 activator 0, TEAD-YAP inh 5, MITF inh conf -3 and AlphaScreen intf2 -3.
`N#CC1(C#N)[C@@H]2c3ccccc3C=CN2[C@@H](C(=O)c2ccc(F)cc2)[C@@H]1c1cccc(F)c1` gave MITF primary 12, GPR151 activ 0, FBW7 activator 0 and TEAD-YAP inh -20.
CCOc1ccccc1CN1CCC(N2CCCCCC2)CC1 was read as MITF primary 78*, GPR151 activ 0, FBW7 activator 0, TEAD-YAP inh 3, MITF inh conf -11 and AlphaScreen intf2 -4.
CC1CN(Cc2cccc(Cl)c2)CC(C)O1 (centres undefined) was read as MITF primary 64*, GPR151 activ -1, FBW7 activator 0, TEAD-YAP inh 1, MITF inh conf 0 and AlphaScreen intf2 4.
For COc1ccc(CN(C)C2CCN(C)CC2)c(C)c1C the results were MITF primary 59*, GPR151 activ 0, FBW7 activator 0, TEAD-YAP inh -5, MITF inh conf -1 and AlphaScreen intf2 8.
For CN1CCN(CC(=O)Nc2sc3c(c2C(N)=O)CCCC3)CC1 the results were MITF primary 72*, GPR151 activ -1, FBW7 activator 0, TEAD-YAP inh 6, MITF inh conf 17 and AlphaScreen intf2 14.
For COc1ccc(C(=O)ON2C(=O)c3ccccc3C2=O)cc1 the results were MITF primary -5, GPR151 activ -1, FBW7 activator 0 and TEAD-YAP inh 10.
For O=[N+]([O-])c1ccccc1CN1CCN(Cc2ccc3c(c2)OCO3)CC1 the results were MITF primary 59*, GPR151 activ 0, FBW7 activator 0, TEAD-YAP inh -10, MITF inh conf 19 and AlphaScreen intf2 36*.
Screening COc1ccccc1N=C1NN=C(c2ccccc2OC)CS1 returned MITF primary 0, GPR151 activ -1, FBW7 activator 0 and TEAD-YAP inh -13.
Screening Brc1ccc(CN2CCN(Cc3ccccc3)CC2)o1 returned MITF primary 55*, GPR151 activ 0, FBW7 activator 0, TEAD-YAP inh 1, MITF inh conf 4 and AlphaScreen intf2 15.
CCc1ccccc1OCCOCCN1CCN(C)CC1 was read as MITF primary 58*, GPR151 activ -2, FBW7 activator 0, TEAD-YAP inh 3, MITF inh conf 2 and AlphaScreen intf2 0.
Screening CCC(C)NCCCOc1cccc(Br)c1 (centres undefined) returned MITF primary 80*, GPR151 activ 0, FBW7 activator 0, TEAD-YAP inh 2, MITF inh conf -7 and AlphaScreen intf2 10.
COc1ccccc1CNc1ccc(C(=O)Nc2ccc(C)c(F)c2)cc1[N+](=O)[O-] was read as MITF primary -2, GPR151 activ 0, FBW7 activator 0 and TEAD-YAP inh 1.
Screening Cc1ccc(S(=O)(=O)NC(=O)Nc2ccc(Cl)cc2Cl)cc1 returned MITF primary -2, GPR151 activ 1, FBW7 activator 0 and TEAD-YAP inh 5.

High-throughput results (PubChem BioAssay)
